Compound activity: PubChem, National Center for Advancing Translational Sciences (NCATS)
ELG1 repair inh: blocks ELG1-dependent DNA repair in HEK293T cells | Potency, µM (doses to about 46.1 µM), actives largely listed as inhibitors | HEK293T ELG1-luciferase reporter, luminescence, 16 h; DNA damage induced by 5-fluorouridine | AID 504467 | 330,000 compounds, 2.3% hits; further: nearly all actives have a fitted effect of over 55% in size
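5-Fluorouridine DNA damage + compound/DMSO, 2,000 cells/well, 16 h, 37 °C/5% CO2. ONE-Glo, 30 min RT, luminescence. Readout = decrease in reporter signal.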
RORgamma inh: ROR gamma (mouse) transcription inhibition; Drosophila S2 Gal4-RORgamma UAS-luciferase reporter, 20 h; Potency, µM (doses to about 53.6 µM), most hits filed as inhibitors; 310,000 compounds, 5.4% hits; AID 2551; further: nearly all actives have a fitted effect of over 60% in size
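A Gal4/UAS one-hybrid system in insect cells: metallothionein-promoter Gal4–ROR gamma fusion plus Photinus luciferase reporter. Copper sulfate 700 uM final, 20 hr ambient incubation, luminescent detection after 10 min with reagent.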
ALOX12 inh: blocks human arachidonate 12S-lipoxygenase. P18054. purified 12hLO, xylenol orange hydroperoxide absorbance. Potency, µM (top dose mostly 108 µM), most hits filed as inhibitors. 580,000 compounds, 1.1% hits. AID 1671190
Target sequence (P18054 whole entry, looked up): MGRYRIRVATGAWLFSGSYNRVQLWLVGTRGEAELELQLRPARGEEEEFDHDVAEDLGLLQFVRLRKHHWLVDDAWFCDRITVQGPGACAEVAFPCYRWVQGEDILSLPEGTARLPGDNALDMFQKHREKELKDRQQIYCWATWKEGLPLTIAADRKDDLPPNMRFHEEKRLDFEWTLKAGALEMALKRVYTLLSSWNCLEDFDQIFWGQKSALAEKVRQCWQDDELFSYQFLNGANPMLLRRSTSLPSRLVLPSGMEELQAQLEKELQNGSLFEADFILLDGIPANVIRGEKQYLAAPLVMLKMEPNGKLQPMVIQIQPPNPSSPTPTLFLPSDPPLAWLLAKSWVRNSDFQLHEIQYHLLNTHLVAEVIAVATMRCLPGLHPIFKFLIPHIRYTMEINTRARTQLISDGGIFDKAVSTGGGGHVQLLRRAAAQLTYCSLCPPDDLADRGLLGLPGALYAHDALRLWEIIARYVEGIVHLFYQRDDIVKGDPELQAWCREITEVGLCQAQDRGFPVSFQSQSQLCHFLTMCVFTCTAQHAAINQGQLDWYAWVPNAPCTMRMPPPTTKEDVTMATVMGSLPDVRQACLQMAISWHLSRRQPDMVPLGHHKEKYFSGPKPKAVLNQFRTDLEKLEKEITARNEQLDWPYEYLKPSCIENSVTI
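Purified human 12hLO at 150 nM in 25 mM Hepes, 0.01% Triton X-100, pH 7.0, preincubated 15 min at room temperature with compound. Reaction started with 40 uM arachidonic acid, 30 min at room temperature. Hydroperoxide measured by Fe-xylenol orange, 573/405 nm absorbance ratio.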
DT40 TDP1 no CPT: qHTS for Inhibitors of human tyrosyl-DNA phosphodiesterase 1 (TDP1): qHTS in cells in absence of CPT; 420,000 compounds, 15% hits; Potency, µM (titrated, usually from 46.2 µM), usual class: inhibitors; DT40 Tdp1-/- hTDP1 cells, no CPT, ATP luminescence, 48 h; further: nearly all actives have a fitted effect of over 55% in size
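Seeded 400 DT40-hTDP1 cells/well (vehicle DMSO, no 20 nM CPT); pinned compounds; ≥48 hr at 37 °C; CellTiter-Glo luminescence as viability measure.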
DT40 TDP1 CPT: DT40-hTDP1 cell growth loss with CPT. 420,000 compounds, 12% hits. chicken DT40 Tdp1-/-;hTDP1 cells + 20 nM CPT, ATP luminescence, 48 h. Potency, µM (series often up to 46.2 µM), actives largely listed as inhibitors; further: nearly all actives have a fitted effect of over 55% in size
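Chicken DT40 Tdp1-/- cells stably complemented with human TDP1 were seeded at 400 cells/well in medium containing 20 nM camptothecin, exposed to pin-transferred compounds, and grown at 37 °C for at least 48 hr. Viability was read as ATP luminescence.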
VP16 counter: inhibits Gal4-VP16 luciferase reporter, ROR gamma counter-screen; Drosophila S2 Gal4-VP16 UAS-luciferase, luminescence, 20 h; Potency, µM (doses to about 53.6 µM), hits mostly inhibitors; 310,000 compounds, 3.5% hits; AID 2546;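 further: Gal4-VP16 expression switched on by copper sulfate through the metallothionein promoter; nearly all actives have a fitted effect of over 50% in size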
Hits are given with their value; n = inactive; u = inconclusive; x = no result shown; [ ] = remark or other dose. The list is not random: actives were taken first. Their share in the collection is about 15%. The call rests on the fitted dose curve; in most records, active means well fitted curve in the direction sought with a large enough effect; inconclusive means small, poorly fitted or top-dose-only effect, or another doubt; inactive means no such curve, though single readings can be large; an effect the other way counts as inactive or inconclusive.

SMILES | ELG1 repair inh | RORgamma inh | ALOX12 inh | DT40 TDP1 no CPT | DT40 TDP1 CPT | VP16 counter
COc1ccc(C(=O)c2c(-c3ccc(OC)cc3)oc3ccc(-c4cc(OC)c(OC)c(OC)c4)cc23)cc1 | x | x | u | 9.2µM | 7.31µM | x
CSc1ccccc1NC(=O)/C(=C/c1ccco1)c1ccccc1 | x | x | 50µM | x | x | x
CCNC(=S)N/N=C(\C)c1ccc2c(c1)OCCO2 | u | 2.8µM | u | u | u | 7.1µM
COc1ccc(N(CC(=O)NCCSc2ccccn2)S(=O)(=O)c2ccccc2)cc1Cl | u | n | n | u | 16µM | n
Nc1sc(-c2ccccc2)cc1-c1n[nH]c(=S)n1C1CCCCC1 | 20.6µM | 2.24µM | n | 2.59µM | 16.4µM | u
Cc1ccc(S(=O)(=O)N2[C@@H](c3ccc(Cl)cc3)C(C(=O)O)=C[C@H]2CC2CCCC2)cc1 | n | x | u | n | u | x
Cc1ccccc1-n1c(=O)/c(=C\c2ccco2)s/c1=C(/C#N)C(=O)Nc1ccccc1 | 4.6µM | n | 35µM | n | n | n
O=C(Nc1nc(-c2cccs2)cs1)c1ccc(Cl)cc1 | n | u | u | 15µM | 26µM | u
CC1CCCCC1NC(=O)COC(=O)c1c2c(nc3ccccc13)/C(=C\c1ccco1)CC2 (configuration not stated) | x | x | 16µM | 23µM | 29µM | x
N#Cc1c(NCc2ccccc2)ccnc1Cl | x | x | n | 21µM | u | x
CCCCOc1ccc(C(=O)OC2CC(C)N(C)CC2C)cc1 (configuration not stated) | n | n | n | 16µM | u | n
O=C1N=C(N2CCCCC2)S/C1=C\c1ccccc1F | u | n | n | u | n | n
CN(C)c1ccc(SC#N)cc1 | 18.3µM | n | n | n | n | u
CCCOc1ccc(NC(=O)CCC)c2cccnc12 | x | x | n | x | x | x
O=C(Cc1ccccc1)NCC1CN(Cc2cccc(Cl)c2)CC12CN(c1ccccc1)C2 (configuration not stated) | x | x | n | x | x | x
CC(C)N1CCN(C(=O)c2ccc(N3CC4CC(C3)[C@H]3CCCC(=O)N3C4)nc2)CC1 (some centres not stated) | x | x | n | x | x | x
Cc1ccc(-c2cn(-c3cccc(Cl)c3)c(S(=O)(=O)CC(=O)Nc3cccc(C)c3)n2)cc1 | x | x | n | u | 16.4µM | x
CCOc1ccccc1N1CC(c2nc3ccccc3n2CCCOc2ccc(OC)cc2)CC1=O (configuration not stated) | x | x | n | n | n | x
COc1cccc(NC(=O)CSc2nnc3scc(-c4ccc(Cl)cc4)n23)c1 | x | x | n | 18µM | u | x
C=C(CC[C@@H](O)C(C)(C)O)[C@H]1CC[C@]2(C)[C@@H]1CCC1[C@@]3(C)CCC(=O)C(C)(C)C3CC[C@]12C (some centres not stated) | n | x | n | u | u | x
COCCNC(=O)/C(C#N)=C/c1ccc(O)cc1 | u | n | n | n | n | u
CCCNC(=O)N(C1CCOCC1)C1CCN(C(=O)c2ccc(C)c(F)c2)CC1 | x | x | n | x | x | x
Cc1nn(-c2ccccc2)c(Cl)c1/C=N/Nc1nc2ccccc2[nH]1 | u | u | n | n | u | u
COc1ccccc1/C=C/C(=O)NCC(=O)N/N=C/c1cc(Br)ccc1OC | u | 13µM | n | u | u | n
COc1cccc(CC(=O)Nc2ccc3c(c2)OC2(CCCC2)O3)c1 | u | x | n | u | 18.4µM | x
SMILES | ELG1 repair inh | RORgamma inh | ALOX12 inh | DT40 TDP1 no CPT | DT40 TDP1 CPT | VP16 counter
CCOC(=O)c1c(C)[nH]c(CCC(=O)Nc2ccc(N(CC)CC)cc2C)c1C | x | x | n | u | 13µM | x
Brc1ccc(CSc2nc3ccccc3s2)cc1 | x | x | n | x | x | x
CN(c1ccccc1)S(=O)(=O)c1ccc(Cl)c(C(=O)Nc2ccc(-c3nc4ccccc4[nH]3)cc2)c1 | u | u | n | 18µM | 18µM | n
O=C(NCc1ccc(Cl)c(Cl)c1)c1cc(C2CCCCN2C(=O)c2ccccc2)on1 (configuration not stated) | x | x | u | 13µM | 18µM | x
Cc1ccc(NC(=S)N(CCCN2CCCC2)Cc2cccn2Cc2ccc(Cl)cc2)cc1Cl | n | u | n | 6.5µM | u | n
O=C(O)COc1ccc(-c2nccc3c2C(=O)N(Cc2c[nH]c4ccccc24)CC(CNC(=O)Cc2ccc(Cl)cc2)O3)cc1 (configuration not stated) | x | x | n | x | x | x
O=C(NCC(c1ccc2c(c1)OCO2)N1CCN(c2ccc(F)cc2)CC1)c1cccc([N+](=O)[O-])c1 (configuration not stated) | x | x | n | 6.5µM | 6.5µM | x
COc1cccc(CNC(=S)Nc2ccc(Cl)cc2C)c1 | n | 6.31µM | u | u | u | 6.31µM
CN1CCC(N2CC[C@H](c3nnc(-c4cccnc4)o3)C2)CC1 | x | x | n | x | x | x
COCCCNC(=S)NNC(=S)Nc1ccccc1 | u | u | u | n | n | n
Cc1cnc(CCNC(=O)c2cnccn2)n1CC1CC1 | x | x | n | x | x | x
CC(=O)Nc1ccc(NC(=O)COC(=O)C2c3ccccc3Oc3ccccc32)cc1 | n | n | n | n | n | n
